Data reported in the OligoGym collection.
Note: reference of the scale not given here.

These sequences were tested against BVES (assay: pooled miR-30 sensor sort-seq; sequence = guide strand). Settings: shRNA.
With TTAGTCTTCTGAACAAATCTGG the sensor-assay potency score (higher = more potent) was 0.0292.
With TTATATCCAAGGCACATCGGTA the sensor-assay potency score (higher = more potent) was -1.03.
ATTTGCTACATGAAAAACCAGA gave a sensor-assay potency score (higher = more potent) of -1.03.
For TCTTCTATCGGTTTCATCTTGG, the sensor-assay potency score (higher = more potent) was 0.0355.
TTATCATCTGCAATAATGGTGA was tested, and the sensor-assay potency score (higher = more potent) was -0.542.
For TTCTTCTATCGGTTTCATCTTG, the sensor-assay potency score (higher = more potent) was -0.512.
With TTCTGCTCCTTCTTCTATCGGT the sensor-assay potency score (higher = more potent) was 0.109.
TAGTCTTCTGAACAAATCTGGA gave a sensor-assay potency score (higher = more potent) of -1.1.
TTCCTTTTCAATCTTTACCGGT gave a sensor-assay potency score (higher = more potent) of -0.474.
In the case of TTGTGCATCTGAGTTGATCTAA, the sensor-assay potency score (higher = more potent) is reported as 0.0688.
In the case of TTTTTCACCTTTGTGCATCTGA, the sensor-assay potency score (higher = more potent) is reported as 0.533.
TTTCATACAAGAAAGGTTCTGA was tested, and the sensor-assay potency score (higher = more potent) was 0.905.

Each sequence was assayed against BZW1 in the same assay as above. Settings: shRNA.
With TTACTTCATCTTCAAAACCTTT the sensor-assay potency score (higher = more potent) was -1.14.
In the case of TAATACAGTCTTGAAACTGAGT, the sensor-assay potency score (higher = more potent) is reported as -0.709.
TTCTTCAGCATTTTTGAGCCAT showed a sensor-assay potency score (higher = more potent) of -0.303.
AATAATACAGTCTTGAAACTGA was tested, and the sensor-assay potency score (higher = more potent) was 0.296.
With TTATCCATGCTGACTTTCCGAA the sensor-assay potency score (higher = more potent) was -0.947.
TTTTCTAGTTTTAAAACGCTGG gave a sensor-assay potency score (higher = more potent) of -0.34.
